Experiment [1] in a line: A CellTox Green Cytotoxicity Assay to monitor cytotoxicity in HEK293 cells - 32 hour (AID 1224881). Note: nearly all actives have a fitted effect of over 40% in size. Note: potency is the fitted concentration of half-maximal effect. The method in brief:
(§1)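 HEK293 cells, 600/well, were preincubated 5 hours and then exposed to compounds at 37 C for up to 40 hours. A cell-impermeant cyanine dye staining dead-cell DNA was read by fluorescence at 0, 8, 16, 24, 32 and 40 h time points.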

A short description of experiment [2]: A CellTox Green Cytotoxicity Assay to monitor cytotoxicity in HepG2 cells - 0 hour (AID 1224882). Note: nearly all actives have a fitted effect of over 35% in size. The method in brief: (§2)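 HepG2 cells, 600/well, preincubated 5 h with CellTox Green dye, then exposed to Tox21 compounds in DMSO at 37 C for up to 40 h. Dead-cell DNA fluorescence read at the indicated time point.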
Experiment [3] can be described thus: A CellTox Green Cytotoxicity Assay to monitor cytotoxicity in HEK293 cells - 8 hour (AID 1224884). Note: nearly all actives have a fitted effect of over 35% in size. The method in brief:
as §1

Experiment [4] can be described thus: qHTS RealTime-Glo MT Cell Viability Assay in HepG2 cells - 16 hour (AID 1224885). Note: nearly all actives have a fitted effect of over 50% in size. The method in brief: (§3)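 Real-time, nonlytic viability: 600 HepG2 cells/well mixed with NanoLuc enzyme plus prosubstrate; 5 h settle, compound (DMSO) added by pintool; luminescence monitored over 40 h at 37 C.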
Experiment [5] is described as follows: qHTS RealTime-Glo MT Cell Viability Assay in HEK293 cells - 24 hour (AID 1224886). Note: nearly all actives have a fitted effect of over 50% in size. Note: potency is the fitted concentration of half-maximal effect. The method in brief:
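Cells + reagent dispensed (600 cells/well, HEK293) → 5 h at 37 C/5% CO2 → 23 nL compound in DMSO pinned → 40 h at 37 C → luminescence read at 0, 8, 16, 24, 32, 40 h.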
Background: Quantitative high-throughput screening tests each substance at several concentrations.

Experiment [6] is described as follows: qHTS RealTime-Glo MT Cell Viability Assay in HEK293 cells - 8 hour (AID 1224887). Note: top concentration of the series differs between compounds; nearly all actives have a fitted effect of over 50% in size. The method in brief: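 600 cells/well were plated with the nonlytic NanoLuc/prosubstrate reagent, pre-incubated 5 h, then given 23 nL of compound in DMSO. Incubation at 37 C for 40 h, with luminescence from viable-cell-reduced substrate read repeatedly from 0 h.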
A short description of experiment [7]: A CellTox Green Cytotoxicity Assay to monitor cytotoxicity in HEK293 cells - 16 hour (AID 1224888). Note: nearly all actives have a fitted effect of over 35% in size. The method in brief: as §1
A short description of experiment [8]: qHTS RealTime-Glo MT Cell Viability Assay in HepG2 cells - 0 hour (AID 1224889). Note: nearly all actives have a fitted effect of over 50% in size. The method in brief:
as §3

Experiment [9] is described as follows: A CellTox Green Cytotoxicity Assay to monitor cytotoxicity in HepG2 cells - 8 hour (AID 1224890). Note: nearly all actives have a fitted effect of over 45% in size. The method in brief: as §2
A short description of experiment [10]: qHTS assay to identify small molecule antagonists of the estrogen receptor alpha (ER-alpha) signaling pathway using the BG1 cell line in the presence of 0.1 nM 17-beta-estradiol - cell viability counter screen (AID 1259241). Note: nearly all actives have a fitted effect of over 40% in size. The method in brief: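 VM7Luc4E2, 4,000 cells/well, phenol red-free medium + 10% charcoal-stripped FBS; 24 hr plating; cpd + 0.1 nM E2 final, 22 hr 37C/5% CO2; CellTiter-Fluor 30 min, fluorescence.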

Experiment [11] deals with Estrogen receptor (Homo sapiens) (UniProt P03372). As to the kind of experiment: qHTS assay to identify small molecule antagonists of the estrogen receptor alpha (ER-alpha) signaling pathway using the BG1 cell line in the presence of 0.1 nM 17-beta-estradiol (AID 1259244). Note: nearly all actives have a fitted effect of over 50% in size. Note: potency is the fitted concentration of half-maximal effect. The method in brief:
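VM7Luc4E2 cells (endogenous full-length ER-alpha, 4×ERE-luciferase), kept 5 days in phenol red-free, charcoal-stripped FBS medium; 4,000 cells/well. Compounds added with 0.1 nM (final) 17beta-estradiol, 22 hr at 37C; luminescence read with ONE-Glo after 30 min.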

Experiment [12] can be described thus: qHTS assay to identify small molecule HDAC inhibitors (AID 1259364). Note: top concentration of the series differs between compounds; nearly all actives have a fitted effect of over 45% in size. The method in brief:
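Wild-type HCT-116 cells, plated overnight at 37 C, exposed to compounds 2 hr at 37 C; luminogenic HDAC-Glo substrate then added 30 min at room temperature. Luminescence reports relative endogenous class I/II HDAC activity.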

Experiment [13] in a line: qHTS assay to identify small molecule HDAC inhibitors - cell viability counter screen (AID 1259365). The method in brief:
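Luminescence from CellTiter-Glo, developed 30min at room temperature, reports viability of wild-type HCT-116 cells treated 2hr with compounds at 37 C and 5% CO2 after overnight plating.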

Experiment [14] in a line: qHTS assay to identify small molecule agonists of the sonic hedgehog signaling (Shh) pathway - cell viability counter screen (AID 1259366). Note: nearly all actives have a fitted effect of over 50% in size. Note: potency is the fitted concentration of half-maximal effect. The method in brief:
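Cytotoxicity counter screen run in the same wells as the Shh reporter assay. NIH/3T3 cells carrying a Gli1 response element–driven luciferase were treated with DMSO-dissolved compounds for 24hr, and live-cell protease activity was measured with CellTiter-Fluor.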

Experiment [15] can be described thus: qHTS assay to identify small molecule antagonists of the sonic hedgehog signaling (Shh) pathway - cell viability counter screen (AID 1259367). Note: nearly all actives have a fitted effect of over 55% in size. Note: potency is the fitted concentration of half-maximal effect. The method in brief: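 Seed 3T3 Gli1-Luc cells at 2,000 per well; incubate 4 hr; add compound in DMSO, then conditioned medium; incubate at 37C with 5% CO2; add CellTiter-Fluor after 23 hr; read fluorescence 1 hr later.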

Experiment [16] in a line: qHTS assay to identify small molecule agonists of the sonic hedgehog signaling (Shh) pathway (AID 1259368; calls by dose curve;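 note: NIH/3T3-derived 3T3Gli1-Luc cells carrying a stable Gli1-driven firefly luciferase reporter; series mostly up to about 92 µM; nearly all actives have a fitted effect of over 15% in size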). The method in brief: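 NIH/3T3-derived 3T3Gli1-Luc cells with stably integrated Gli1-driven firefly luciferase, 2,000 cells/well, compounds added after 4 hr. Incubated 24 hr at 37C, 5% CO2; luminescence read after 30 min with luciferase reagent at room temperature.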

Experiment [17] in a line: qHTS assay to identify small molecule antagonists of the sonic hedgehog signaling (Shh) pathway (AID 1259369; calls by dose curve; note: nearly all actives have a fitted effect of over 45% in size; note: potency is the fitted concentration of half-maximal effect). The method in brief:
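NIH/3T3-derived Gli1-Luc reporter cells plated 4 h, dosed with compound, then stimulated with conditioned medium for 24 h at 37 C. Firefly luciferase luminescence read after 30 min with detection reagent at room temperature.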

Experiment [18] in a line: qHTS assay to identify small molecule phospholipidosis (PLD) inducers (AID 1259344; active = well fitted curve in the direction sought with a large enough effect; an effect the other way counts as inactive or inconclusive). The method in brief: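 Quantitative HTS in HepG2: compound plus LipidTOX Red dye for 24 h, paraformaldehyde fixation with Hoechst 33342, widefield high-content imaging; amiodarone as positive and DMSO as negative control.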
The nature of experiment [19]: qHTS assay to identify small molecule antagonists of the androgen receptor (AR) signaling pathway using the MDA cell line in the presence of 0.5 nM R1881 - cell viability counter screen (AID 1259242). Note: nearly all actives have a fitted effect of over 45% in size. The method in brief:
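MDA-kb2 cells (MMTV-luciferase, AR/GR responsive) were treated with compounds plus 0.5 nM R1881 (final) for 16 hr at 37C, 0% CO2. Viability was then read in the same wells as live-cell protease fluorescence (CellTiter-Fluor, 30 min).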

Each structure is given as a SMILES string. Several values for one entry are separate records, joined by “and”; a condition that tells them apart may be missing. Equal entries are not always repeated. Records with an inconclusive call do not appear. Some compounds were tested as several samples or in several runs, with calls that do not always agree. Activity calls are given as the source filed them. Unless noted, calls come from the whole dose curve; as a rule, active = well fitted curve in the direction sought with a large enough effect in the repeat runs; inconclusive = weak or mixed curves; inactive = no such curve, though single readings can be large; an effect the other way counts as inactive or inconclusive.

Sequence of Estrogen receptor (Homo sapiens) (P03372 whole entry, looked up): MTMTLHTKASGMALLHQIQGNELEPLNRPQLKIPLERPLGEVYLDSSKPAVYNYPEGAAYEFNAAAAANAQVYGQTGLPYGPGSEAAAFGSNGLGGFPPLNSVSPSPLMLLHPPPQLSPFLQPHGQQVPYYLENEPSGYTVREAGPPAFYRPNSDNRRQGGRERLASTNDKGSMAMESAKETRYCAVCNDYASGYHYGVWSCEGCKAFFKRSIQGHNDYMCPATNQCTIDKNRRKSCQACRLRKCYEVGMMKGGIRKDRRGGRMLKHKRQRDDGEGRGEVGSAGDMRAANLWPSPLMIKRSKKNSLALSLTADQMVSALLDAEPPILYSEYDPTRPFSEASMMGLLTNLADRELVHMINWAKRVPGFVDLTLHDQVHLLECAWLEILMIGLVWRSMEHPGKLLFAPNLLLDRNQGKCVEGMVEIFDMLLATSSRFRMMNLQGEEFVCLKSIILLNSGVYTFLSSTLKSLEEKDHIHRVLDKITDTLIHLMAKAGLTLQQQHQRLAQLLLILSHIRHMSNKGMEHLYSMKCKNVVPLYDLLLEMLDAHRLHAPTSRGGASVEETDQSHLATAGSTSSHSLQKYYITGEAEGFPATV

As to `c1nc[nH]n1`, the Potency result in [1], in experiment [2], in [3], in experiment [4], in experiment [5] and in [6] was “inactive” throughout. Moreover, the Potency result in experiment [7], in experiment [8], in [9], in experiment [10], in experiment [11] and in experiment [12] was “inactive” each time. The Potency entry in experiment [14], in experiment [15], in experiment [16] and in experiment [17] was “inactive” in each case. Also, the result in [13] was inactive.
Regarding `CCCCCCCCOC(=O)c1ccccc1C(=O)OCCCCCCCC`, the Potency result in experiment [1], in experiment [2], in [3], in experiment [4], in [5] and in experiment [6] was “inactive” in each case. Also, the Potency entry in experiment [7], in experiment [8], in experiment [9], in experiment [10], in experiment [11] and in [12] was “inactive” throughout. Moreover, the Potency result in [14], in experiment [15], in experiment [16] and in experiment [17] was “inactive” each time. Further, the compound was called inactive in [18] and in [13].
For `Cc1ccc(OP(=O)(Oc2ccc(C)cc2)Oc2ccc(C)cc2)cc1`, the Potency result in experiment [1], in experiment [2], in [3], in experiment [4], in experiment [5] and in experiment [6] was “inactive” each time. Besides, the Potency entry in [7], in [8], in experiment [9], in experiment [10], in [19] and in experiment [14] was “inactive” throughout. Further, the Potency result in [15], in experiment [16] and in [17] was “inactive” in each case. In experiment [13], the outcome was inactive.
For `CCC(C)c1cc([N+](=O)[O-])cc([N+](=O)[O-])c1O` (stereo not given), the Potency result in experiment [1], in experiment [2], in [3], in experiment [4], in [5] and in experiment [6] was “inactive” in each case. For the same compound, the Potency entry in [7], in [8], in experiment [9], in experiment [12] and in experiment [16] was “inactive” in each case. Further, the Potency result is “inactive and 17.2 µM (active)” in experiment [11]; “inactive and 43.3 µM (active)” in experiment [14]; “inactive and 24.3 µM (active)” in experiment [15]; “inactive and 12.2 µM (active)” in experiment [17]. The outcome in experiment [13] was inactive.
For the compound `c1ccc(-c2cccc(-c3ccccc3)c2)cc1`, the Potency entry in experiment [1], in experiment [2], in experiment [3], in [4], in [5] and in experiment [6] was “inactive” throughout. Moreover, the Potency result in [7], in experiment [8], in experiment [9], in experiment [10], in [19] and in [11] was “inactive” each time. The Potency entry in experiment [12], in experiment [14], in experiment [15], in experiment [16] and in experiment [17] was “inactive” in each case. For the same compound, in experiment [13], the outcome was inactive.
As for `CC(C)Oc1cc(-n2nc(C(C)(C)C)oc2=O)c(Cl)cc1Cl`, the Potency is 608 nM (active) and inactive in experiment [1]; 30.9 µM (active) in experiment [5]; 61.1 µM (active) in [11]. Besides, the Potency result in experiment [2], in [3], in experiment [4], in experiment [8], in [9] and in [10] was “inactive” throughout. Moreover, the Potency entry in experiment [19], in experiment [14], in [15], in experiment [16] and in experiment [17] was “inactive” each time. Also, in experiment [13], the compound was called inactive.
As for `CCCCC(CC)COC(=O)c1ccc(C(=O)OCC(CC)CCCC)c(C(=O)OCC(CC)CCCC)c1` (stereo not given), the Potency entry in experiment [1], in experiment [2], in experiment [3], in [4], in [5] and in experiment [6] was “inactive” throughout. Moreover, the Potency result in [7], in [8], in experiment [9], in experiment [10], in experiment [14] and in experiment [15] was “inactive” in each case. The Potency result in [16] and in experiment [17] was “inactive” each time. Also, in experiment [13], the compound was called inactive.

For the origin of these results see PubChem BioAssay (Tox21).
